Shown are actives, neighbours in structure and some others; about 5.4% of the full set was active somewhere.
APOBEC3G inh: APOBEC3G DNA deaminase inhibitors, primary screen, biochemical, fluorescence, single-stranded DNA substrate, uHTS. 330,000 tested, 0.28% active. DNA dC->dU-editing enzyme APOBEC-3G (Homo sapiens), Q9HC16. inhibition, % at 20 µM. recombinant A3G, ssDNA deamination FAM/TAMRA fluorescence;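 active = inhibition of at least 40% at 20 µM, with no more than 30% in the related APOBEC3A deaminase screen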
PHOSPHO1 inh: PubChem AID 1565; recombinant PHOSPHO1, absorbance phosphatase assay; inhibition, % at 13.3 µM; 290,000 tested, 1.1% active; in the data active = inhibition above about 60%
Target sequence (Q8TCT1 whole entry, looked up): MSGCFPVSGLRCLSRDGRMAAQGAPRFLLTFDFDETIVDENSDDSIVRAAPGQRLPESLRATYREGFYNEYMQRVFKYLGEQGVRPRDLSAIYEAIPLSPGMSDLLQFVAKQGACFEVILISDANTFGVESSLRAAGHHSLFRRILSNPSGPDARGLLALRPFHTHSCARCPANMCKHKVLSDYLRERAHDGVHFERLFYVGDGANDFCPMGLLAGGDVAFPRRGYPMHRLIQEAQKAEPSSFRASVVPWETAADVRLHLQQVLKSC
aDG glyco up: activators of alpha-DG glycosylation, primary screen, uHTS, Pro5-aDG cells, AlphaScreen | 360,000 tested, 0.22% active | activation, % at 10 µM | AID 624168, 2012 | alpha-DG glycosylation AlphaScreen (IIH6); 0% Pro5, 100% B10-LARGE cell signal;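 active = activation of at least 8% versus controls, or a plate z-score of at least 8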;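 note: Pro5 are CHO cells carrying HIG-tagged alpha-DG that lacks glycosylation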
A3A deaminase: APOBEC3A ssDNA deaminase inhibitors, primary screen, selectivity assay for APOBEC3G inhibitor project, biochemical, FAM/TAMRA oligo cleavage fluorescence | inhibition, % at 20 µM | AID 493011, 2011 | recombinant A3A, FAM/TAMRA ssDNA deamination fluorescence | 330,000 tested, 0.41% active | DNA dC->dU-editing enzyme APOBEC-3A (Homo sapiens), P31941;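 active = at least 40% inhibition at 20 µM here, with at most 30% in a related deaminase screen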
Target sequence (P31941 whole entry, looked up): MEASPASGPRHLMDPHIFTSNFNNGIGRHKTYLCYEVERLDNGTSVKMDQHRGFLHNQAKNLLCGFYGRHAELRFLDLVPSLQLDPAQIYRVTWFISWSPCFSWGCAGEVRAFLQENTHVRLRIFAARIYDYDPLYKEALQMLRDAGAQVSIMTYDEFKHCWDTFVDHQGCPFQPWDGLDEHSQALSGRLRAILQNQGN
rCAG RNA binder: binders of r(CAG) RNA repeats, primary screen, biochemical, fluorescence. 370,000 tested, 1.3% active. r(CAG) RNA repeat, TO-PRO-1 dye displacement fluorescence. AID 651821, 2012. inhibition, % at 3 µM;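 active = inhibition above the plate cutoff, the mean of all test compounds on that plate plus 3 SD, cut at about 35% in these data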;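 note: higher means more dye released from RNA so lower well fluorescence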
ALR inh: inhibitors of human ALR sulfhydryl oxidase, primary screen, biochemical, H2O2 detection, HRP-luminol luminescence, single point; FAD-linked sulfhydryl oxidase ALR (Homo sapiens), P55789; purified ALR, DTT oxidation; inhibition, % (concentration not given with the values); 290,000 tested, 3.8% active; AID 485317, 2010;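 active = mean replicate inhibition above about 79%, with every replicate also reaching it, limit read from the data; inconclusive = only one of the two criteria met; inactive = mean below limit and not every replicate reaching it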
Target sequence (P55789 whole entry, looked up): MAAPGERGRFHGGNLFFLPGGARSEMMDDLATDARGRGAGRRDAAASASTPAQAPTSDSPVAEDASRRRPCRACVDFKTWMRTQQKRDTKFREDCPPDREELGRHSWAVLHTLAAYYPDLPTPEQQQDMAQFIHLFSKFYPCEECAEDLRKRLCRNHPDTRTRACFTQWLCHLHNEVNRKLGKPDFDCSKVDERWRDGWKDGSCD
rCAG binder conf: small molecules binding CAG repeat RNA – biochemical, fluorescence, confirmation | shares compounds with rCAG RNA binder | r(CAG) RNA repeat, TO-PRO-1 dye displacement fluorescence | inhibition, % at 3 µM | 4,300 tested, 70% active | AID 652065, 2013;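 active = inhibition above a per-plate cutoff, the mean inhibition of sample wells plus 3 SD, cut at about 35% in these data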;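 note: loss of TO-PRO-1 fluorescence as compound displaces dye from 1x1 AA loop RNA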
DNA CAG counter: displacement of TO-PRO-1 from CAG DNA duplex, counter-screen for rCAG RNA repeat binder project, biochemical, fluorescence, TO-PRO-1 dye, d(CAG) DNA oligo; shares compounds with rCAG RNA binder; d(CAG) DNA oligo TO-PRO-1 dye displacement; inhibition, % at 3 µM; 4,300 tested, 94% active; AID 652068, 2013;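 active = inhibition above its plate's cutoff, the mean test-well inhibition plus 3 SD, cut at about 4.8% in these data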;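 note: hits displace the dye from DNA and so lower well fluorescence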
dCAG dye DR: inhibitors of DNA CAG/GTC TO-PRO-1 complex, dose response, counter-screen for rCAG RNA repeat binder project, biochemical, fluorescence, TO-PRO-1 dye; shares compounds with rCAG RNA binder; DNA CAG/GTC duplex TO-PRO-1 dye displacement fluorescence; IC50, µM; 250 tested, 20% active; AID 686960, 2013; in the data active = IC50 below about 10 µM
Hits are given with their value.

What do the screens show for `COc1ccc(/C=N/NC(=O)c2ccc(COCC(F)(F)C(F)F)cc2)cc1`?
APOBEC3G inh: inactive; PHOSPHO1 inh: inactive; aDG glyco up: inactive; A3A deaminase: inactive; rCAG RNA binder: inactive; ALR inh: inactive

Results for C#CCCN([C@@H](CC(C)C)C(=O)OC)S(=O)(=O)c1ccccc1Br ?
rCAG RNA binder: inactive

What do the screens show for `O=S(=O)(CC1NCc2ccccc21)NC1CCCC1` (configuration not stated)?
rCAG RNA binder: inactive

How did CCOC(=O)C1=C(c2ccccc2)N=c2s/c(=C\c3ccc(O)cc3)c(=O)n2C1c1cccs1 (configuration not stated) do in these assays?
APOBEC3G inh: inactive; PHOSPHO1 inh: inactive; aDG glyco up: inactive; A3A deaminase: inactive; rCAG RNA binder: 37.0; ALR inh: inactive; rCAG binder conf: 35.8; DNA CAG counter: 19.9

Results for O=[N+]([O-])c1cccnc1S(=O)(=O)c1ccccc1 ?
APOBEC3G inh: inactive; aDG glyco up: inactive; A3A deaminase: inactive; rCAG RNA binder: inactive; ALR inh: inactive

What do the screens show for `Cc1cc(-n2c(=S)sc3c(=O)n(-c4ccc(F)cc4)c(SCC(=O)O)nc32)ccc1Cl`?
APOBEC3G inh: inactive; PHOSPHO1 inh: inactive; aDG glyco up: inactive; A3A deaminase: inactive; rCAG RNA binder: 48; ALR inh: inactive; rCAG binder conf: 38; DNA CAG counter: 12

Results for CC(=O)c1sc(Nc2nc3ccc(F)cc3s2)nc1C ?
APOBEC3G inh: inactive; PHOSPHO1 inh: inactive; aDG glyco up: inactive; A3A deaminase: inactive; rCAG RNA binder: 36; ALR inh: inactive; rCAG binder conf: inactive; DNA CAG counter: 8.0

How did O=C(NCc1ccccc1)c1ccc2c(=O)[nH]c3c(C(=O)NCC4CCCO4)sc(=S)n3c2c1 (configuration not stated) do in these assays?
APOBEC3G inh: inactive; PHOSPHO1 inh: inactive; aDG glyco up: inactive; A3A deaminase: inactive; rCAG RNA binder: 50; ALR inh: inactive; rCAG binder conf: 91; DNA CAG counter: 66

Results for CCC(C)NC(=O)CN1C(=O)C2CCCCN2C(=O)c2ccccc21 (configuration not stated) ?
rCAG RNA binder: inactive

How did C=CCSC1=N/C(=C\C=C\c2ccco2)C(=O)S1 do in these assays?
APOBEC3G inh: inactive; PHOSPHO1 inh: 70; aDG glyco up: inactive; A3A deaminase: inactive; rCAG RNA binder: 58; ALR inh: 99; rCAG binder conf: 45; DNA CAG counter: 21; dCAG dye DR: inactive

Results for C[C@@H]1C[C@@H]2O[C@H]2CCCCC(=O)Cc2cc(O)cc(O)c2C(=O)O1 ?
rCAG RNA binder: inactive

How did COc1ccccc1/C=C/C=N/Nc1cccc(C(=O)O)c1 do in these assays?
APOBEC3G inh: inactive; PHOSPHO1 inh: inactive; aDG glyco up: inactive; A3A deaminase: inactive; rCAG RNA binder: 36.0; ALR inh: 98.5; rCAG binder conf: 36.9; DNA CAG counter: 9.3

Results for COc1ccc(N(C)S(=O)(=O)c2ccc(Cl)c(C(=O)NNC(=O)c3ccccc3O)c2)cc1 ?
APOBEC3G inh: inactive; aDG glyco up: inactive; A3A deaminase: inactive; rCAG RNA binder: 40.0; rCAG binder conf: inactive; DNA CAG counter: 10.4

How did CC(C)(C)C1CCc2c(sc3nc(SCC(=O)O)nc(N)c23)C1 (configuration not stated) do in these assays?
APOBEC3G inh: inactive; PHOSPHO1 inh: inactive; aDG glyco up: inactive; A3A deaminase: inactive; rCAG RNA binder: 36; ALR inh: inactive; rCAG binder conf: 42; DNA CAG counter: 10

How did COc1cc(/C=C2\SC(=O)NC2=O)ccc1Oc1ccc([N+](=O)[O-])cc1[N+](=O)[O-] do in these assays?
APOBEC3G inh: inactive; PHOSPHO1 inh: inactive; aDG glyco up: inactive; A3A deaminase: inactive; rCAG RNA binder: 51.7; ALR inh: 98.0; rCAG binder conf: 72.4; DNA CAG counter: 33.0; dCAG dye DR: inactive

How did CCOC(=O)C1=C(CC)Nc2ccccc2N/C1=N\S(=O)(=O)c1ccc2ccccc2c1 do in these assays?
APOBEC3G inh: inactive; PHOSPHO1 inh: inactive; aDG glyco up: inactive; A3A deaminase: inactive; rCAG RNA binder: 36.0; rCAG binder conf: 41.4; DNA CAG counter: 11.7

What do the screens show for `CC(C)NC(=O)N1Cc2cc(C(=O)NC3CCCCC3)nc(-c3cccc(-c4cccnc4)c3)c2[C@@H]1CCO`?
aDG glyco up: inactive; rCAG RNA binder: inactive

Results for Cc1noc(NS(=O)(=O)c2ccc(N/C=C\C(=O)c3ccc(Br)cc3)cc2)c1C ?
APOBEC3G inh: inactive; PHOSPHO1 inh: inactive; aDG glyco up: inactive; A3A deaminase: inactive; rCAG RNA binder: 74.6; ALR inh: inactive; rCAG binder conf: 74.0; DNA CAG counter: 38.8

How did Cc1ccc(-n2c(=S)sc3c(=O)n(-c4ccccc4C)c(SCC(=O)O)nc32)cc1C do in these assays?
APOBEC3G inh: inactive; PHOSPHO1 inh: inactive; aDG glyco up: inactive; A3A deaminase: inactive; rCAG RNA binder: 41; rCAG binder conf: 68; DNA CAG counter: 28

How did N#CCC[C@H]1CC[C@]2(CCCN(Cc3cccc4ccccc34)C2)O1 do in these assays?
rCAG RNA binder: inactive

How did C=CCN1C(=O)C(CC(=O)O)SC1=Nc1ccc(N=Nc2ccccc2)cc1 (configuration not stated) do in these assays?
APOBEC3G inh: inactive; PHOSPHO1 inh: inactive; aDG glyco up: inactive; A3A deaminase: inactive; rCAG RNA binder: 55; ALR inh: inactive; rCAG binder conf: 37; DNA CAG counter: 8.8

Results for Cc1ccc(-n2cnc3scc(-c4cccs4)c3c2=O)cc1 ?
APOBEC3G inh: inactive; PHOSPHO1 inh: inactive; aDG glyco up: inactive; A3A deaminase: inactive; rCAG RNA binder: inactive; ALR inh: inactive

How did CCOC(=O)[C@]12CCCC=C1N(CCCOC)C(=O)[C@@H]2CC(=O)N1CCCCC1 do in these assays?
rCAG RNA binder: inactive

Screening results as filed in PubChem BioAssay.
